Experimental data reported in the supplement of paper PMC6555819.

Assays:
Assay in all cases: PBM binding z-score (relative to random genomic background probes); higher = stronger binding; sequences stand for … in GC…GCGATTGACAGCGTAGAATGAAGG
[1] = test system: FXR:RXRa (NR concentration 270 nM, RXRa partner concentration 90 nM)
In short: (§1)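 Custom Agilent 4×180K protein-binding microarrays carried double-stranded probes. Their 34-nt variable regions held direct-repeat seeds, single-nucleotide variants, half-site ablations and random human genomic background sequences. Arrays were incubated 1 h with ligand-free nuclear receptor dimers in PBS pH 7.4, 2% milk, 0.02% Triton X-100, 1 mM DTT, 0.2 mg/mL BSA and 0.4 mg/ml salmon testes DNA. Antibodies against each partner (one per run) detected binding, and scanned fluorescence was regression-normalized. Binding z-scores use random background probes as reference.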

[2] = test system: LXRa:RXRa (NR concentration 270 nM, RXRa partner concentration 90 nM)
In short: as §1

[3] = test system: LXRa homodimer (NR concentration 270 nM)
In short: as §1

[4] = test system: LXRb:RXRa (NR concentration 270 nM, RXRa partner concentration 90 nM)
In short: as §1

[5] = test system: LXRb homodimer (NR concentration 270 nM)
In short: as §1

[6] = test system: PPARa:RXRa (NR concentration 270 nM, RXRa partner concentration 90 nM)
In short: as §1

[7] = test system: PPARg:RXRa (NR concentration 180 nM, RXRa partner concentration 90 nM)
In short: as §1

[8] = test system: PPARg:RXRa 270nM:90nM, anti-RXR (NR concentration 270 nM, RXRa partner concentration 90 nM)
In short: as §1

[9] = test system: PPARg:RXRa 30nM:10nM, anti-RXR (NR concentration 30 nM, RXRa partner concentration 10 nM)
In short: as §1

[10] = test system: PPARg:RXRa 90nM:30nM, anti-RXR (NR concentration 90 nM, RXRa partner concentration 30 nM)
In short: as §1

Sequence | PBM binding z-score [1] | PBM binding z-score [2] | PBM binding z-score [3] | PBM binding z-score [4] | PBM binding z-score [5] | PBM binding z-score [6] | PBM binding z-score [7] | PBM binding z-score [8] | PBM binding z-score [9] | PBM binding z-score [10]
GATACAGTGTCAAGGCCAGAGTACGCGTATTGAT | -0.101 | -0.189 | -0.775 | -0.147 | -0.421 | 0.43 | 0.593 | 0.129 | -0.172 | -0.0433
AGTATGAGGTTATACGTAGATCAGGGAAGAAAGT | 1.82 | 2.03 | 0.26 | 1.56 | 0.204 | 2.46 | 1.32 | 1.2 | 0.646 | 1.07
CCTACTGGGCCCCGAAAGGTCATTGATTCAGTGA | 3.17 | 4.07 | 4.02 | 3.98 | 0.0468 | 3.93 | 1.14 | 2.68 | 0.29 | 1.58
CCTACTGGCCCAAGGTCATTGATCAGTCAAAGCA | 2.91 | 3.24 | 2 | 3.52 | 0.491 | 3.62 | 0.964 | 2.19 | 0.438 | 1.29
CTACCAAGGTTAACAAGGTCGTTGATTACTATTC | 2.61 | 3.3 | 1.09 | 2.89 | 0.472 | 3.28 | 1.03 | 1.76 | 0.841 | 1.46
CCTCCAAGGTCAGCAGGTCAGTGAAAGCGACGTG | 5.51 | 3.58 | 0.385 | 2.93 | 0.111 | 4.67 | 4.14 | 4.24 | 1.49 | 2.93
CCGAGTAGGTTACGGGGCATTCAGGCAACGGTGA | 0.382 | 0.612 | -0.693 | 0.593 | -0.641 | 2.14 | 2.87 | 3.66 | 1.1 | 2.95
TTACCAAGGTGAGGGTCGTTGATCCCTCTGTAGA | 1.32 | 0.898 | -0.621 | 0.915 | -0.774 | 1.88 | 0.82 | 2.03 | 0.53 | 1.46
ATATGTAGGTTAGCTGGGGTCATACAGACTAGGC | 5.27 | 5.79 | 2.45 | 4.74 | 0.852 | 5.2 | 6 | 5.38 | 2.74 | 4.94
ATCTCTAGGTAAGACTCAGTTCACTGAAGAACGC | 0.642 | 0.841 | 0.58 | 0.734 | 0.669 | 0.739 | 0.313 | 0.623 | 0.222 | 0.475
TCAGATAGGTAAACAGGTGAAAGTCCGTAAGTTA | 0.678 | 0.827 | 0.121 | 0.939 | -0.225 | 2.07 | 1.3 | 2.9 | 4.02 | 3.81
TTACCAAGGTGAAGGTCGATGATCCCTCTGTAGA | 1.25 | 0.976 | -0.361 | 1.1 | -0.706 | 2.27 | 2.29 | 3.58 | 1.74 | 3.24
